6 sequences from the supplement of paper PMC6555819 can be followed below.

Assay in all cases: PBM binding z-score (relative to random genomic background probes); higher = stronger binding; sequences stand for … in GC…GCGATTGACAGCGTAGAATGAAGG
Assay [1] has as its system FXR:RXRa (NR concentration 270 nM, RXRa partner concentration 90 nM). Summed up:
(§1)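 Custom Agilent 4×180K protein-binding microarrays carried double-stranded probes, each with a 34-nt variable region. These regions held direct-repeat seeds, single-nucleotide variants, half-site ablations and random human genomic background sequences. Ligand-free nuclear receptor dimers were incubated on the arrays for 1 h, antibodies against each partner (one per run) detected binding, and scanned fluorescence was regression-normalized. Binding z-scores take the random background probes as reference.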

Assay [2] relates to LXRa:RXRa (NR concentration 270 nM, RXRa partner concentration 90 nM). The procedure, abridged: as §1
Assay [3] concerns LXRa homodimer (NR concentration 270 nM). The procedure, abridged:
as §1

For assay [4], the system named is LXRb:RXRa (NR concentration 270 nM, RXRa partner concentration 90 nM). Summed up: as §1
For assay [5], the system named is LXRb homodimer (NR concentration 270 nM). Summed up:
as §1

Assay [6] has as its system PPARa:RXRa (NR concentration 270 nM, RXRa partner concentration 90 nM). Summed up:
as §1

The test system of assay [7] is PPARg:RXRa (NR concentration 180 nM, RXRa partner concentration 90 nM). Summed up: as §1
The test system of assay [8] is PPARg:RXRa 270nM:90nM, anti-RXR (NR concentration 270 nM, RXRa partner concentration 90 nM). The procedure, abridged:
as §1

The subject of assay [9] is PPARg:RXRa 30nM:10nM, anti-RXR (NR concentration 30 nM, RXRa partner concentration 10 nM). Summed up:
as §1

The test system of assay [10] is PPARg:RXRa 90nM:30nM, anti-RXR (NR concentration 90 nM, RXRa partner concentration 30 nM). Summed up:
as §1

Assay [11] has as its system PPARg:RXRa DBDmut IVT, anti-RXR (DBD mutation: RXRa K156A/R161A, NR concentration 270 nM, RXRa partner concentration 90 nM). Summed up: as §1
Assay [12] concerns PPARg:RXRa IVT, anti-PPARg (NR concentration 270 nM, RXRa partner concentration 90 nM). The procedure, abridged:
as §1

Assay [13] deals with PPARg DBDmut:RXRa IVT, anti-PPARg (DBD mutation: PPARg1 K132A/R137A, NR concentration 270 nM, RXRa partner concentration 90 nM). The procedure, abridged: as §1
In assay [14] the test system is PPARg DBDmut IVT, anti-PPARg (DBD mutation: PPARg1 K132A/R137A, NR concentration 270 nM). Summed up:
as §1

Assay [15] concerns PPARg homodimer (NR concentration 180 nM). Summed up: as §1
Assay [16] relates to PXR:RXRa (NR concentration 270 nM, RXRa partner concentration 90 nM). The procedure, abridged: as §1
The subject of assay [17] is PXR homodimer (NR concentration 270 nM). Summed up:
as §1

In assay [18] the test system is RARa:RXR (NR concentration 270 nM, RXRa partner concentration 90 nM). Summed up: as §1
For assay [19], the system named is RARa homodimer (NR concentration 270 nM). Summed up: as §1
In assay [20] the test system is RARb:RXRa (NR concentration 270 nM, RXRa partner concentration 90 nM). The procedure, abridged: as §1

Consider AGATGTAGGTTATCGGGTCATTCAGTTTGCGCAT, for which the PBM binding z-score was found to be 3.31 in [1]; 3.21 in assay [2]; 1.64 in [3]; 3.01 in assay [4]; 0.639 in [5]; 4.89 in assay [6]. Further, the PBM binding z-score in [7] was found to be 6.25; in [8], 5.84; in assay [9], 3.56; in [10] it was 5.27; in assay [11], 7.36; in [12] it was 7.13. The PBM binding z-score in assay [13] amounted to 2.95; in [14], 1.82; in assay [15] it was 2.53; in assay [16] it was 4.02; in [17], 7.55; in assay [18], 4.01. Moreover, the PBM binding z-score in assay [19] stood at 1.35; in assay [20], 2.73.

As to CGAACTAGGTCAGACCAGGACAGTGAAGGATGAT, the PBM binding z-score is 1.62 in [1]; 1.04 in assay [2]; -0.304 in assay [3]; 0.246 in assay [4]; -0.517 in assay [5]; 3.36 in assay [6]. For the same sequence, the PBM binding z-score in [7] came to 6.07; in assay [8], 5.08; in assay [9], 2.19; in [10], 3.95; in assay [11], 7.38; in [12] it was 7.63. Moreover, the PBM binding z-score is 1.83 in assay [13]; 0.713 in assay [14]; 0.868 in assay [15]; 1.61 in assay [16]; -0.171 in assay [17]; 1.37 in assay [18]. The PBM binding z-score in [19] is -0.466; in assay [20], 3.2.

As for TCTAGCAGGCCGGAGGGTCACTCAAGAGGTACGG, the PBM binding z-score in assay [1] is 0.786; in [2], 0.705; in assay [3], -0.517; in assay [4], 0.729; in assay [5], -1.11; in [6], 1.69. For the same sequence, the PBM binding z-score was 0.508 in [7]; 1.34 in [8]; 1.19 in assay [9]; 1.2 in assay [10]; 0.524 in assay [11]; -0.0805 in assay [12]. For the same sequence, the PBM binding z-score in assay [13] is -0.889; in assay [14] it was -1.31; in assay [15] it was 0.278; in [16], 0.98; in assay [17], -0.311; in assay [18], 1.65. The PBM binding z-score in assay [19] was -0.429; in [20], 1.74.

In the case of ACTCGGAGGACAAAGGTTAGAGCTACGCCAGTGA, the PBM binding z-score was 0.928 in assay [1]; 1.08 in assay [2]; 0.0666 in assay [3]; 0.618 in assay [4]; -0.716 in [5]; 2.93 in assay [6]. Besides, the PBM binding z-score was 4.75 in assay [7]; 5.11 in [8]; 3.29 in assay [9]; 5.35 in assay [10]; 0.161 in [11]; 1.72 in [12]. Also, the PBM binding z-score in [13] is -0.577; in assay [14], -0.0683; in assay [15], 1.1; in assay [16] it was 0.7; in [17], 0.168; in assay [18], 1.46. In addition, the PBM binding z-score was found to be 0.397 in assay [19] and 2.23 in assay [20].

Turning to CAGCCTAGGTCAGCGCCAGTATAGGAGGAACGTT, the PBM binding z-score in assay [1] is 1.62; in assay [2], 1.05; in [3], -0.445; in assay [4] it was 0.71; in assay [5], -0.863; in [6] it was 1.92. For the same sequence, the PBM binding z-score in assay [7] is 0.956; in assay [8] it was 1.24; in [9], -0.327; in assay [10] it was 0.61; in assay [11], 1.84; in assay [12], 1.37. Further, the PBM binding z-score in [13] was -1.15; in [14], -0.469; in assay [15], 0.899; in [16], 0.373; in assay [17], -0.685; in assay [18] it was 1.15. Further, the PBM binding z-score is -0.632 in [19] and 3.71 in [20].

As for CCTACTGGGTCAAGGTCATTGATCAGTCAAAGCA, the PBM binding z-score in assay [1] is 6.14; in [2], 5.13; in [3], 2.13; in assay [4], 4.83; in [5], 0.0227; in [6] it was 6.04. The PBM binding z-score worked out at 8.59 in assay [7]; 7.05 in assay [8]; 5.09 in assay [9]; 6.81 in assay [10]; 6.45 in [11]; 7.7 in [12]. For the same sequence, the PBM binding z-score came to 0.76 in assay [13]; 0.202 in assay [14]; 2.56 in [15]; 5.07 in [16]; 2.3 in assay [17]; 4.8 in [18]. Moreover, the PBM binding z-score in [19] was found to be 0.915; in [20] it was 4.73.
